The whole screen tested about 5,500 compounds, of which about 2,000 (36%) were called active. Another 18% or so got no clear call; they are omitted. Cut-off read from the data, not from the text of the source: active = normalized growth mostly below about 0.91 (no sharp cut-off); inconclusive = no clear call, values can overlap the other calls; inactive = mostly above about 0.92. This is one part of the list.
Assay: chemical genetic growth profiling, strain panel (AID 1159580);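 note: tested at 20 µM; growth read once vehicle control cultures reached saturation at 30 °C; 1 = growth at the plate median or of vehicle wells; lower values mean less growth of the strain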
Settings: growth OD

Measured: normalized growth

NC(=O)NC(=O)Cc1ccccc1
inactive: S. cerevisiae deletion strains, locus YJR075W, strain HOC1, hits give low values 1.01 | S. cerevisiae deletion strains, locus YKL009W, strain mrt4, hits give low values 0.99 | S. cerevisiae deletion strains, locus YKL068W, hits give low values 0.998 | S. cerevisiae deletion strains, locus YKL085W, strain MDH1 (second series), hits give low values 0.994 | S. cerevisiae deletion strains, locus YKL085W, strain MDH1, hits give low values 0.994 | S. cerevisiae deletion strains, locus YKL160W, strain elf1, hits give low values 0.941 | S. cerevisiae deletion strains, locus YKL190W, strain CNB1, hits give low values 1.03 | S. cerevisiae deletion strains, locus YKR001C, strain vps1, hits give low values 0.994 | S. cerevisiae deletion strains, locus YKR026C, strain gcn3, hits give low values 0.993 | S. cerevisiae deletion strains, locus YKR091W, strain srl3, hits give low values 0.98 | S. cerevisiae deletion strains, locus YLL001W, strain dnm1, hits give low values 1.02 | S. cerevisiae deletion strains, locus YLL026W, hits give low values 0.984 | S. cerevisiae deletion strains, locus YLL041C, strain sdh2, hits give low values 1 | S. cerevisiae deletion strains, locus YLR027C, strain aat2, hits give low values 0.988 | S. cerevisiae deletion strains, locus YLR039C, strain RIC1, hits give low values 1.02 | S. cerevisiae deletion strains, locus YLR058C, strain SHM2, hits give low values 1.01 | S. cerevisiae deletion strains, locus YLR102C, strain apc9, hits give low values 0.999 | S. cerevisiae deletion strains, locus YLR113W, strain HOG1, hits give low values 1.01 | S. cerevisiae deletion strains, locus YLR221C, strain rsa3, hits give low values 1.03 | S. cerevisiae deletion strains, locus YLR258W, strain gsy2, hits give low values 0.977 | S. cerevisiae deletion strains, locus YLR262C, strain YPT6 (second series), hits give low values 0.99 | S. cerevisiae deletion strains, locus YLR262C, strain YPT6, hits give low values 1.05 | S. cerevisiae deletion strains, locus YLR268W, strain sec22, hits give low values 0.985 | S. cerevisiae deletion strains, locus YLR320W, strain mms22, hits give low values 1.02 | S. cerevisiae deletion strains, locus YLR330W, strain CHS5, hits give low values 1.01 | S. cerevisiae deletion strains, locus YLR342W, strain FKS1 (second series), hits give low values 1.05 | S. cerevisiae deletion strains, locus YLR342W, strain FKS1, hits give low values 0.999 | S. cerevisiae deletion strains, locus YLR357W, strain rsc2, hits give low values 0.949 | S. cerevisiae deletion strains, locus YLR370C, strain arc18, hits give low values 0.966 | S. cerevisiae deletion strains, locus YLR371W, strain rom2, hits give low values 0.997 | S. cerevisiae deletion strains, locus YLR384C, strain iki3, hits give low values 0.982 | S. cerevisiae deletion strains, locus YLR418C, strain cdc73, hits give low values 0.998 | S. cerevisiae deletion strains, locus YML016C, strain PPZ1, hits give low values 1.01 | S. cerevisiae deletion strains, locus YML032C, strain rad52, hits give low values 1 | S. cerevisiae deletion strains, locus YML120C, strain ndi1, hits give low values 1.01 | S. cerevisiae deletion strains, locus YML124C, strain tub3, hits give low values 0.996 | S. cerevisiae deletion strains, locus YMR058W, strain fet3, hits give low values 0.978 | S. cerevisiae deletion strains, locus YMR078C, strain ctf18, hits give low values 0.997 | S. cerevisiae deletion strains, locus YMR125W, strain sto1, hits give low values 0.957 | S. cerevisiae deletion strains, locus YMR129W, hits give low values 0.966 | S. cerevisiae deletion strains, locus YMR205C, strain PFK2, hits give low values 1.01 | S. cerevisiae deletion strains, locus YMR223W, strain ubp8, hits give low values 1.01 | S. cerevisiae deletion strains, locus YMR231W, strain pep5, hits give low values 1 | S. cerevisiae deletion strains, locus YMR263W, strain SAP30, hits give low values 1.01 | S. cerevisiae deletion strains, locus YMR307W, strain GAS1, hits give low values 1.08 | S. cerevisiae deletion strains, locus YNL067W, strain RPL9B, hits give low values 1.02 | S. cerevisiae deletion strains, locus YNL071W, strain lat1, hits give low values 0.995 | S. cerevisiae deletion strains, locus YNL128W, strain TEP1, hits give low values 1 | S. cerevisiae deletion strains, locus YNL153C, strain GIM3, hits give low values 1.03 | S. cerevisiae deletion strains, locus YNL183C, strain NPR1, hits give low values 0.94 | S. cerevisiae deletion strains, locus YNL209W, strain ssb2, hits give low values 0.975 | S. cerevisiae deletion strains, locus YNL233W, strain BNI4, hits give low values 1.01 | S. cerevisiae deletion strains, locus YNL248C, strain rpa49, hits give low values 0.917 | S. cerevisiae deletion strains, locus YNL250W, strain rad50, hits give low values 0.992 | S. cerevisiae deletion strains, locus YNL271C, strain bni1, hits give low values 0.992 | S. cerevisiae deletion strains, locus YNL298W, strain CLA4, hits give low values 1 | S. cerevisiae deletion strains, locus YNL307C, strain MCK1, hits give low values 0.994 | S. cerevisiae deletion strains, locus YNL322C, strain KRE1 (second series), hits give low values 0.965 | S. cerevisiae deletion strains, locus YNL322C, strain KRE1, hits give low values 1.01 | S. cerevisiae deletion strains, locus YNR049C, strain mso1, hits give low values 0.962 | S. cerevisiae deletion strains, locus YNR052C, strain pop2, hits give low values 0.989 | S. cerevisiae deletion strains, locus YOL006C, strain TOP1, hits give low values 1.14 | S. cerevisiae deletion strains, locus YOL012C, strain htz1 1.28 | S. cerevisiae deletion strains, locus YOL147C, strain pex11, hits give low values 0.997 | S. cerevisiae deletion strains, locus YOR001W, strain rrp6, hits give low values 1.02 | S. cerevisiae deletion strains, locus YOR061W, strain CKA2, hits give low values 1 | S. cerevisiae deletion strains, locus YOR069W, strain VPS5, hits give low values 1 | S. cerevisiae deletion strains, locus YOR070C, strain gyp1, hits give low values 0.996 | S. cerevisiae deletion strains, locus YOR080W, strain dia2, hits give low values 0.986 | S. cerevisiae deletion strains, locus YOR083W, strain WHI5, hits give low values 0.913 | S. cerevisiae deletion strains, locus YOR106W, strain vam3, hits give low values 0.96 | S. cerevisiae deletion strains, locus YOR136W, strain idh2, hits give low values 0.995 | S. cerevisiae deletion strains, locus YOR144C, strain elg1, hits give low values 0.994 | S. cerevisiae deletion strains, locus YOR184W, strain ser1, hits give low values 0.988 | S. cerevisiae deletion strains, locus YOR231W, strain MKK1, hits give low values 0.988 | S. cerevisiae deletion strains, locus YOR265W, strain rbl2, hits give low values 0.99 | S. cerevisiae deletion strains, locus YOR270C, strain vph1, hits give low values 0.979 | S. cerevisiae deletion strains, locus YOR290C, strain snf2, hits give low values 0.936 | S. cerevisiae deletion strains, locus YOR316C, strain cot1, hits give low values 0.994 | S. cerevisiae deletion strains, locus YPL051W, strain arl3, hits give low values 0.974 | S. cerevisiae deletion strains, locus YPL055C, strain LGE1, hits give low values 1.08 | S. cerevisiae deletion strains, locus YPL078C, strain atp4, hits give low values 0.955 | S. cerevisiae deletion strains, locus YPL106C, strain sse1, hits give low values 0.992 | S. cerevisiae deletion strains, locus YPL240C, strain hsp82, hits give low values 0.997 | S. cerevisiae deletion strains, locus YPL241C, strain CIN2, hits give low values 1.03 | S. cerevisiae deletion strains, locus YPL256C, strain CLN2, hits give low values 0.96 | S. cerevisiae deletion strains, locus YPR119W, strain clb2, hits give low values 1 | S. cerevisiae deletion strains, locus YPR141C, strain kar3, hits give low values 0.988 | S. cerevisiae deletion strains, locus YPR163C, strain tif3, hits give low values 0.995 | S. cerevisiae deletion strains, locus YPR167C, strain met16, hits give low values 0.996 | S. cerevisiae deletion strains, strain wtn01, hits give low values 0.976 | S. cerevisiae strains, strain wild type, hits give low values 1.06
